The text below walks through data of PubChem BioAssay (EPA / NIEHS).

Structures are written as SMILES. Inconclusive results are not listed. Activity calls are given as the source filed them. How the source made its calls, unless noted: active means hit-call score of the fitted dose curve at least 0.9, where 1 is the maximum; inconclusive means response in the unintended direction; inactive means score below 0.9.

Test [1] can be described thus: CCTE_Simmons_CellTiterGLO_HEK293T: Viability Assessment in CCTE's Assays for Thyroperoxidase (TPO) Inhibition, Simmons Lab (AID 2283665).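 On AC50: cells exposed to compound for 24 h before readout; actives reduce ATP signal below DMSO vehicle meaning cytotoxicity.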 The gist of the method:
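HEK293T cells in DMEM with 1% FBS were dosed with 8 concentrations (5 nM–87.5 uM final, 0.5% DMSO) for 24 hr at 37C; ATP content was read by CellTiter-Glo luminescence, loss-of-signal versus DMSO, three biological replicates.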

A short description of test [2]: Tanguay_ZF_120hpf_TR_legacy: (Legacy) Oregon State University Tanguay Lab 120 Hour Post-fertilization zebrafish Assay for Touch Response (AID 2283667). The gist of the method: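 Tropical 5D wild-type zebrafish embryos statically exposed to 120 hpf at 28°C, sealed and dark-covered, 0.64% DMSO final; touch response scored as present/absent by brightfield microscopy at 120 hpf. Trimethyltin chloride 5 uM positive control; dead embryos not scored.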

The nature of test [3]: CCTE_Padilla_ZF_144hpf_TERATOSCORE: (Legacy) CCTE's 144 Hour Post-fertilization zebrafish Assay Teratoscore, Padilla Lab (AID 2283679; active means hit-call score of the fitted dose curve at least 0.9, where 1 is the maximum; inactive means score below 0.9;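 on AC50: zebrafish embryos with chorions exposed by immersion from 6-8 hpf to 5 dpf with daily renewal; teratogenicity score from eye scoring of death hatching and malformations at 144 hpf; higher score means more developmental defects relative to DMSO baseline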). The gist of the method:
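Larvae scored by eye at 144 hpf for death, hatching and malformations after a day in clean Hanks'. Before that, daily-renewed exposure at 80 uM (0.4% DMSO, 26C) from roughly 6-8 hpf through 5 dpf, 4 embryos per chemical.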

Test [4] is described as follows: CEETOX_H295R_MTT_cell_viability: Viability Assessment in the CeeTox HT-H295R MTT Assay (AID 2283718; active means hit-call score of the fitted dose curve at least 0.9, where 1 is the maximum; inactive means score below 0.9). The gist of the method:
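Human H295R adrenal cells, prestimulated 48 h with 10 uM forskolin, were exposed 48 h to chemicals in 0.1% DMSO. Viability was measured in the same wells by MTT (0.5 mg/ml, 4 h, 37 C), absorbance 570/650 nm, as percent of controls.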

Test [5] can be described thus: Tanguay_ZF_120hpf_ActivityScore_legacy: (Legacy) Oregon State University Tanguay Lab 120 Hour Post-fertilization zebrafish Assay Score for Activity (AID 2283742).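 On AC50: dechorionated Tropical 5D wild-type zebrafish embryos held singly per well; static exposure from 6 hpf until 120 hpf at 28 °C.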 The gist of the method:
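Dechorionated Tropical 5D embryos, one per well from 6 hpf, statically exposed to 120 hpf at 28 °C in 0.64% DMSO. Mortality and malformations scored binary by brightfield microscopy; activity score combines 18 endpoints, fitted positively versus DMSO.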

Read-out in test [6]: Cytochrome P450 (CYP24A1_1), CYP24A1 (gene 1591)
Description: LTEA_HepaRG_CYP24A1_1: Life Technologies and Expression Analysis (LTEA) Assay for Cytochrome P450 (CYP24A1_1) using HepaRG (AID 2283671; active means hit-call score of the fitted dose curve at least 0.9, where 1 is the maximum; inactive means score below 0.9). As to conditions: mRNA level, 48 h; actives raise or lower the signal. The gist of the method: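 Differentiated human HepaRG cells in serum-free induction medium, exposed 48 h in duplicate to eight half-log concentrations from 100 uM top, 0.5% DMSO. Transcript measured by TaqMan qRT-PCR, normalised to ACTB, GAPDH, POLR2A; bidirectional fitting versus DMSO.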

Test [7] can be described thus: STM_H9_OrnithineISnorm_perc: Stemina devTOX quickPredict H9 human embryonic stem cell (hESC)-based Assay for Ornithine (ORN) Metabolite Biomarker, Normalized (AID 2283712; active means hit-call score of the fitted dose curve at least 0.9, where 1 is the maximum; inactive means score below 0.9;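 further: ornithine released into spent medium during last day measured by mass spectrometry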). The gist of the method:
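Undifferentiated pluripotent H9 hESCs were exposed to compound for 72h, with media and compound replaced every 24h. Ornithine in final 24-h conditioned media was measured by UPLC-HRMS, normalized to 13C-labeled spike-in standard and to median 0.1% DMSO control.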

A short description of test [8]: STM_H9_CystineISnorm_perc: Stemina devTOX quickPredict H9 human embryonic stem cell (hESC)-based Assay for Cystine (CYSS) Metabolite Biomarker, Normalized (AID 2283713; active means hit-call score of the fitted dose curve at least 0.9, where 1 is the maximum; inactive means score below 0.9). The gist of the method:
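Undifferentiated H9 hESCs were exposed to compound for 72h, with medium and compound replaced every 24h. Final-24h conditioned medium was deproteinized and analyzed by UPLC-HRMS. Cystine EIC area was normalized to spiked C13 standard and 0.1% DMSO median.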

Test [9] is described as follows: STM_H9_OrnCyssISnorm_ratio: Stemina devTOX quickPredict H9 human embryonic stem cell (hESC)-based Assay for Ornithine (ORN):Cystine (CYSS) Ratio (AID 2283714). The gist of the method:
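Undifferentiated H9 hESCs exposed 72 h, media and compound replaced every 24 h; final 24-h conditioned media deproteinized and analysed by UPLC-HRMS against C13 spike-ins. Value is the internal-standard-normalized ORN/CYSS ratio versus 0.1% DMSO.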

Test [10] is described as follows: ArunA_CellTiter_hNC: Viability Assessment in the ArunA Biomedical's Oris Neural Crest (hNC) Cell Migration Assay (AID 2283752). The gist of the method:
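Human H9-derived neural crest stem cells were plated at 60,000 per well on Matrigel in growth medium with LIF and bFGF, incubated 16 h at 37C, then exposed to chemical for 72 h. Viability was read with CellTiter Aqueous One as loss of signal versus DMSO.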

A short description of test [11]: ArunA_CellTiter_hNP: Viability Assessment in the ArunA Biomedical's Oris Neural Crest (hNC) Cell Migration Assay (AID 2283753). The gist of the method:
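H9-derived hNP1 neuroprogenitors, 60,000/well on Matrigel, cultured 16 h, then 72 h chemical exposure in test medium. Cell titer via CellTiter Aqueous One; positive-direction fit vs DMSO.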

Test [12] in a line: ArunA_Migration_hNP: ArunA Biomedical's Oris Neuroprogenitor (hNP) Cell Migration Assay (AID 2283754). The gist of the method: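 Human H9-derived hNP1 neuroprogenitors on Matrigel with LIF/bFGF, plated around seeding stoppers for 16 h at 37C; stoppers removed at start of 72 h chemical exposure. Calcein-AM staining, fluorescence 494/517 nm in detection zone; loss-of-signal vs DMSO; cytochalasin D control.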

Test [13] is described as follows: ArunA_Migration_hNC: ArunA Biomedical's Oris Neural Crest (hNC) Cell Migration Assay (AID 2283755). The gist of the method:
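Human H9-derived neural crest stem cells, 60,000/well on Matrigel, 16 h at 37C, then 72 h chemical exposure after seeding-stopper removal. Migration into detection zone read as calcein-AM fluorescence (ex494/em517), relative to DMSO.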

A short description of test [14]: ArunA_NOG_NucleusCount: ArunA Biomedical's Neurite Outgrowth (NOG) Assay for Nucleus Count (AID 2283756). The gist of the method: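 Human H9-derived differentiated neurons were exposed for 48 h right after seeding. Hoechst-stained nuclei gated by size and intensity were counted by automated high-content imaging as viable neurons. Loss of signal vs DMSO.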
Test [15] can be described thus: ArunA_NOG_NeuriteLength: ArunA Biomedical's Neurite Outgrowth (NOG) Assay for Neurite Length (AID 2283757). The gist of the method: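 Differentiated human H9-derived neurons were exposed for 48 h from seeding, then stained with Hoechst and βIII-tubulin. Automated high-content imaging gave total neurite length per valid neuron, counting processes >10 um. Loss of signal was scored versus DMSO.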

The nature of test [16]: ArunA_NOG_NeuritesPerNeuron: ArunA Biomedical's Neurite Outgrowth (NOG) Assay for Neurites Per Neuron (AID 2283758). The gist of the method: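 Differentiated human H9-derived neurons exposed to chemicals for 48 h from seeding, then stained with Hoechst and βIII-tubulin/DyLight 488. Automated imaging counted neurites (processes >10 um) per valid neuron; loss of signal versus DMSO scored.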

Test [17] is described as follows: ArunA_NOG_BranchPointsPerNeurite: ArunA Biomedical's Neurite Outgrowth (NOG) Assay for Branch Points Per Neurite (AID 2283759). The gist of the method:
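Automated image analysis traced neurites (processes >10 um) from valid cell bodies after Hoechst and βIII-tubulin staining. hNN cells from H9 embryonic stem cells, 48 h exposure. Fitted bidirectionally against DMSO.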

Test [18] has as its system zebrafish Androgen Receptor (AR), gene 100005148. Description: ATG_zfAR_XSP1: Attagene TRANS-FACTORIAL Multi-Species (XSP1) HepG2 Assay for zebrafish Androgen Receptor (AR) (AID 2283771). The gist of the method:
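HepG2 cells were transiently transfected with a zebrafish AR-GAL4 reporter system and partially stimulated with 3 nM 6-alpha-fluorotestosterone. Reporter mRNA was measured after 24 h dosing by RT-PCR with capillary electrophoresis, and gain-of-signal was fitted relative to DMSO.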

The target of test [19] is zebrafish Estrogen Receptor (ESR1), esr1 (gene 259252) (UniProt P57717). Description: ATG_zfER1_XSP1: Attagene TRANS-FACTORIAL Multi-Species (XSP1) HepG2 Assay for zebrafish Estrogen Receptor (ESR1) (AID 2283772). The gist of the method:
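Exogenous chimeric receptor-GAL4 activity is measured in transiently transfected human HepG2 liver cells after 24 h compound exposure. Reporter transcripts are detected by RT-PCR and fluorescent capillary electrophoresis, analysed for signal gain relative to DMSO.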

Test [20] relates to Thyroperoxidase (TPO), gene 445522. Description: CCTE_Simmons_GUA_TPO: CCTE's Guaiacol Assay for Thyroperoxidase (TPO) Inhibition, Simmons Lab (AID 2283750). The gist of the method:
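Porcine thyroid microsomes (25 ug) in 200mM potassium phosphate, preincubated 30 s at 37C with compound (8 concentrations, 5 nM–87.5 uM) and 35mM guaiacol; 1mM H2O2 starts reaction. Absorbance change at 450nm over first 80 s; loss of signal versus DMSO, three replicates.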

Chain of zebrafish Estrogen Receptor (ESR1), esr1 (gene 259252) (P57717 whole entry, looked up, the tested form may be a part): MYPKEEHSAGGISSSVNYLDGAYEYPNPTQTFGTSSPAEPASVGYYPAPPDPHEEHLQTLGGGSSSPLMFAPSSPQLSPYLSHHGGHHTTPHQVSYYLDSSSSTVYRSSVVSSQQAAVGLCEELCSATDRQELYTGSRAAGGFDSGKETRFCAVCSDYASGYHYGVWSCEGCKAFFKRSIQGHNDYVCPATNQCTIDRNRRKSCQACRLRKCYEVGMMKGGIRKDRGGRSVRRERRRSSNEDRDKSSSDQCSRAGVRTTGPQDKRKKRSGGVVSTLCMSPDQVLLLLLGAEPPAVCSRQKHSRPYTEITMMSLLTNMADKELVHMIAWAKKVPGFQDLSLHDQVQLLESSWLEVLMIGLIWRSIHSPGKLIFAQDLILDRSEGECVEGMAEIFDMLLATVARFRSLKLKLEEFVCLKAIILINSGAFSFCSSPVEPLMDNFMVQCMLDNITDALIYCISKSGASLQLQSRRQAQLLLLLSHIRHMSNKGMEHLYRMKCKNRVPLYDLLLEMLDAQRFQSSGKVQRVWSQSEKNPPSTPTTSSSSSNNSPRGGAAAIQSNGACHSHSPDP

Regarding `CN(C)c1ccc(Cc2ccc(N(C)C)cc2)cc1`, the half-maximal activity concentration (AC50) (as a rule, the concentration giving half of the maximal activity seen) was 22.3 µM (active) in [1] and 25.2 µM (active) in test [3]. The result in test [2], in test [4] and in test [5] was inactive.
Regarding `C=CC(=C)CCC=C(C)C`, the call in test [1], in [2], in test [6] and in test [5] was inactive.
For the molecule `CN(C)c1ccc(N=NS(=O)(=O)O)cc1`, the outcome in test [1], in test [2] and in test [5] was inactive. Moreover, the figures for the concentration at half-maximal activity (AC50) in test [7], in test [8] and in test [9] were 28.5 µM (active), 16.9 µM (active) and 20.5 µM (active), respectively.
With `CC(C)=CCC/C(C)=C\CO`, the call in [1], in [2], in test [4] and in test [5] was inactive.
`CCOc1cccc(-n2cc(C(=O)N3CCN(c4cc(C(=O)O)c5ccccc5c4)CC3)nc2-c2ccc(C)cc2)c1`: the results for the AC50 in test [1] and in [3] were 22.6 µM (active) and 16.6 µM (active), respectively. Further, the outcome in test [2], in test [4] and in test [5] was inactive.
Consider `CCCCCCc1ccc(O)cc1O`, for which the values for the concentration at half-maximal activity (AC50) in test [1], in [3] and in test [5] were 21.3 µM (active), 14.9 µM (active) and 43.8 µM (active), respectively. Besides, the outcome in [2] was inactive.
On to `CC/C(=C\C(=N/O)C(N)=O)C(C)[N+](=O)[O-]` (stereo not drawn), for which the molecule was called inactive in test [1], in test [2], in test [3] and in test [5].
With `O=P(OC(CCl)CCl)(OC(CCl)CCl)OC(CCl)CCl`, the molecule was classed as inactive in test [1], in test [7], in test [8], in [9], in test [10] and in test [11]. In addition, the call in test [12], in test [14], in test [15], in test [16], in test [17] and in test [18] was inactive. Besides, the call in [19] was inactive. Also, the figures for the AC50 in test [3], in test [5] and in test [13] were 14.3 µM (active), 38.3 µM (active) and 1.97 µM (active), respectively.
With `On1ccccc1=S`, the outcome in test [1], in [2] and in [5] was inactive. In addition, the AC50 in test [3] was 27.7 µM (active); in [7] it was 8.49 µM (active); in test [8], 5.86 µM (active); in [9] it was 7.94 µM (active); in test [20], 85.9 µM (active).
Turning to `CC(C)(O)c1coc(S(=O)(=O)NC(=O)Nc2c3c(cc4c2CCC4)CCC3)c1`, the AC50 in test [1] is 22.4 µM (active). The call in test [2], in [4] and in test [5] was inactive.
Regarding `NC(=O)NO`, the call in [1], in test [2] and in test [5] was inactive. In addition, the AC50 in test [7] was 371 µM (active); in test [8], 153 µM (active); in test [9], 392 µM (active).
For `CCOC(=O)c1ccc(C2CCC(NC[C@H](O)COc3ccc(O)c(NS(C)(=O)=O)c3)CC2)cc1` (stereo partly drawn), the AC50 in [1] was 18.3 µM (active); in test [8], 1.37 µM (active); in test [9], 1.42 µM (active). Further, the outcome in test [2], in test [7], in test [4] and in test [5] was inactive.
